Compounds without any hit were thinned out: in the full panel of roughly 83,000, 20% have a hit.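 For each line, cells grew in 96-well plates with the test compound present at a single concentration for 48 hours.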 Values without a mark were called inactive. Active and inactive are the calls of the source. The calls were made as follows: active = growth percent below 10; inactive = the rest.
Assays:
Assay in all cases: NCI-60 one-dose screen, 48 h (100 = growth as untreated, 0 = no growth, -100 = all killed)
Settings in all cases: 10 µM unless noted
SK-MEL-2 melanoma = tested on: SK-MEL-2 melanoma
EKVX NSCLC = tested on: EKVX NSCLC
SN12C renal = tested on: SN12C renal
UO-31 renal = tested on: UO-31 renal
TK-10 renal = tested on: TK-10 renal
ACHN renal = tested on: ACHN renal
CAKI-1 renal = tested on: CAKI-1 renal
A498 renal = tested on: A498 renal
CCRF-CEM leukemia = tested on: CCRF-CEM leukemia
MOLT-4 leukemia = tested on: MOLT-4 leukemia
SR leukemia = tested on: SR leukemia
RPMI-8226 leukemia = tested on: RPMI-8226 leukemia
OVCAR-8 ovarian = tested on: OVCAR-8 ovarian
OVCAR-5 ovarian = tested on: OVCAR-5 ovarian
OVCAR-4 ovarian = tested on: OVCAR-4 ovarian
SK-OV-3 ovarian = tested on: SK-OV-3 ovarian
IGROV1 ovarian = tested on: IGROV1 ovarian
OVCAR-3 ovarian = tested on: OVCAR-3 ovarian
HS 578T breast = tested on: HS 578T breast
NCI/ADR-RES ovarian = tested on: NCI/ADR-RES ovarian

Compound	growth (SK-MEL-2 melanoma)	growth (EKVX NSCLC)	growth (SN12C renal)	growth (UO-31 renal)	growth (TK-10 renal)	growth (ACHN renal)	growth (CAKI-1 renal)	growth (A498 renal)	growth (CCRF-CEM leukemia)	growth (MOLT-4 leukemia)	growth (SR leukemia)	growth (RPMI-8226 leukemia)	growth (OVCAR-8 ovarian)	growth (OVCAR-5 ovarian)	growth (OVCAR-4 ovarian)	growth (SK-OV-3 ovarian)	growth (IGROV1 ovarian)	growth (OVCAR-3 ovarian)	growth (HS 578T breast)	growth (NCI/ADR-RES ovarian)
Cc1cccc2c1C[C@@]1(C2=O)C(c2ccc(C(C)(C)C)cc2)=NOS1=O (stereo not given in full)	93.1%	79.2%	92.3%	77.1%	158%	108%	94.2%	77.1%	83.6%	80.1%	71%	69.4%	89.2%	112%	86.3%	98.4%	64.5%	92.1%	87.2%	86%
C=C(C)[C@@H]1CC[C@]2(COC(C)=O)CC[C@]3(C)[C@H](CC[C@@H]4[C@@]5(C)CCCN(C(C)=O)C(C)(C)[C@@H]5CC[C@]43C)[C@@H]12	61.3%	90%	67.5%	77%	90.3%	27.9%	24.3%	108%	59.9%	-9.89% (active)	-35.6% (active)	-6.5% (active)	48.6%	59.2%	50.7%	111%	57.6%	88.3%	73.3%	66.9%
CSC1=Nc2c(c(C)c(-c3ccccc3)n2CCCC(=O)O)C2=NC(=O)C[C@H](C)N12	107%	92.8%	122%	88.6%	118%	121%	103%	128%	98.4%	104%	114%	93.6%	110%	107%	93%	130%	97.5%	119%	98.1%	104%
Cc1cccc(-c2nc(Nc3ccc4ncsc4c3)c3ccccc3n2)n1	83.8%	79.1%	92%	69.1%	87.2%	91.9%	105%	83.6%	37.5%	64.2%	69.2%	30.6%	53.4%	97.7%	30.7%	113%	16.6%	10.1%	116%	86.9%
CCOc1c(OC)cc2c(c1O)C(=O)N[C@@H]1[C@@H](O)[C@@H](O)[C@H](O)C[C@@H]21	106%	98%	104%	92.9%	93.9%	103%	91.3%	99.5%	103%	92.4%	89.2%	103%	101%	98.7%	107%	98.1%	102%	102%	100%	110%
Cc1ccc(/C=C/C(=O)Nc2ncc(Cc3ccc(F)cc3)s2)o1	46.9%	48.5%	66.3%	40.4%	61.9%	56.3%	35.4%	27.3%	45.1%	35%	18.9%	54.2%	77.6%	64.1%	85.4%	64.6%	54.1%	36.9%	49.2%	55.7%
CN1CCN(Cc2ccc(NC(=O)c3cncc(C#Cc4cnc(N)c5ccc(F)cc45)c3)cc2C(F)(F)F)CC1	-55.1% (active)	42%	13.2%	-3.87% (active)	24.1%	6.63% (active)	19.7%	25%	-8.78% (active)	13.1%	-25.9% (active)	4.27% (active)	33.9%	44.7%	30.9%	-4.24% (active)	0.192% (active)	19.7%	11.4%	35.3%
CN1CCN(CC(=O)Nc2ccc3ncnc(Nc4ccc(Oc5cccc(C(F)(F)F)c5)c(Cl)c4)c3c2)CC1	-15.5% (active)	31.1%	51.3%	21.7%	41.6%	-63.2% (active)	-18.7% (active)	36.3%	6.92% (active)	-7.18% (active)	-6.28% (active)	-12.7% (active)	20.9%	52.9%	-18.8% (active)	23.2%	-44.6% (active)	4.81% (active)	-12% (active)	46.1%
O=C1C(Nc2ccccn2)=C(I)C(=O)c2ncccc21	-53.7% (active)	-7.46% (active)	-70.8% (active)	-97.7% (active)	-21.4% (active)	-36.1% (active)	5.77% (active)	68.2%	3.29% (active)	-25.4% (active)	2% (active)	-15.5% (active)	-15.3% (active)	-55.3% (active)	-53.3% (active)	-44.9% (active)	-67.5% (active)	-48.4% (active)	-10.1% (active)	-7.85% (active)
O=C(NNc1cnccn1)c1nc2cc(F)ccc2n2cccc12	40.8%	17.9%	13.5%	16.3%	40.5%	7.64% (active)	7.11% (active)	-42.1% (active)	4.42% (active)	5.91% (active)	3.73% (active)	12%	15.7%	31.2%	-9.11% (active)	18.4%	9.25% (active)	3.83% (active)	60.6%	0.226% (active)
O=C(Nc1ccccc1N1CCCC1=O)c1oc2ccc(F)cc2c1-c1cnn(-c2ccccc2)c1	72.8% [50 µM]	58.3% [50 µM]	48.5% [50 µM]	9.1% [50 µM] (active)	95.4% [50 µM]	46% [50 µM]	35.7% [50 µM]	29.2% [50 µM]	56.6% [50 µM]	37% [50 µM]	61.6% [50 µM]	32.3% [50 µM]	20.5% [50 µM]	87.8% [50 µM]	57.6% [50 µM]	56.5% [50 µM]	65.7% [50 µM]	72.4% [50 µM]	41.4% [50 µM]	40.4% [50 µM]
CCOc1ccc(-n2nc(C(=O)NCc3ccccc3OC)nc2-c2cc(OC)c(OC)c(OC)c2)cc1	41.5%	41.3%	39.7%	-2.66% (active)	46.5%	19.6%	25.9%	30%	39.7%	0.381% (active)	35.9%	26.9%	43.7%	74.2%	23.4%	67.1%	43.7%	49.4%	55.1%	27.8%
Cc1ccc(-c2csc(NC(=O)c3ccccc3CN3C(=O)c4ccccc4C3=O)n2)cc1	97.3%	93.6%	94.5%	85.9%	94.4%	108%	86.6%	99.8%	102%	93.4%	103%	94.8%	93.5%	90.8%	111%	97.5%	96.5%	103%	98.8%	82.3%
O=C(Cc1cccc(OC(F)(F)F)c1)Nc1ccc(CCCCc2nnc(NC(=O)Cc3ccccn3)s2)nn1	116%	73.8%	68.5%	45.1%	65%	70%	70.4%	20.6%	43%	43.8%	41.3%	6.13% (active)	65%	86.7%	76.3%	75.1%	78.9%	87.3%	79.3%	85.6%
O=C(O)COc1ccc(Cl)c(Cl)c1	118%	104%	114%	108%	116%	107%	107%	110%	100%	101%	93.7%	101%	105%	106%	113%	105%	107%	123%	123%	106%
CNC(=O)c1cc(Oc2cccc3nc(NC(=O)Nc4cc(C(F)(F)F)ccc4Cl)ccc23)ccn1	119%	99.5%	93.5%	105%	111%	101%	85.8%	109%	80.8%	89.5%	48.2%	78.8%	78%	98.7%	-10.5% (active)	115%	108%	95.4%	76.4%	93.8%
